We go through 38 molecules from PMC13494018.

The test has as its target VTCN1, Q7Z7D3.

VTCN1, Q7Z7D3, sequence (Q7Z7D3 whole entry): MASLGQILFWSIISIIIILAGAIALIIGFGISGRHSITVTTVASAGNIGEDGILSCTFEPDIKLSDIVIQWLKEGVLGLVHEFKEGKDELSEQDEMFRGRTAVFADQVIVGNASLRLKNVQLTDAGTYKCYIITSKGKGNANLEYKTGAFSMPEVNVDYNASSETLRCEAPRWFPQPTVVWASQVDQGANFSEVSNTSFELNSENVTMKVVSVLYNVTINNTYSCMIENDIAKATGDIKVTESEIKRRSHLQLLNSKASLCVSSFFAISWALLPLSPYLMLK

B1: design_603_0b98da89-d791-4423-9b2d-fd1b7292da18_2177_dldesign_0_cycle1_af2pred (protein)
chain: MKALEEAEEFAKKMIEEAKKWGEAEADVAKVLGKSLLEAVEKTLKEKNEEAALAVAKEGKEKAKKIMDRIKEDIERAKKS
Turning to B1, the “binding in a display sort” value is “not found (inactive)”.

B2: design_603_0b98da89-d791-4423-9b2d-fd1b7292da18_594_dldesign_0_cycle1_af2pred (protein)
chain: SMEEEAKKKLEEVKKEAEKVKKEAEKALKEAKATDKAKGLAAMAKVAAKAHEVRAEGDYYGKYDPEAAKIGKEVMEYVRAKAKEIEA
B2: the “binding in a display sort” value is “not found (inactive)”.

B3: design_603_0b98da89-d791-4423-9b2d-fd1b7292da18_1818_dldesign_0_cycle1_af2pred (protein)
chain: AEEKIKEGEEKAKKFVEKAKELAKEGKYNAALGYVEAAKDVAKEIEKLSEEGKEVGKKIKEEAEKAEKIVKEKEKEKKELEE
Consider B3, for which the “binding in a display sort” value was “not found (inactive)”.

B4: design_603_0b98da89-d791-4423-9b2d-fd1b7292da18_1094_dldesign_0_cycle1_af2pred (protein)
chain: GKEEAEKKLKEAKEKVEEMEKKAKEIEENAKELSAEEIEKIAEEMRKEGEEAIKKAEEADPEKGKEIRKKASEAVHKIREAIAEAKA
As for B4, the “binding in a display sort” value is “not found (inactive)”.

B5: design_603_0b98da89-d791-4423-9b2d-fd1b7292da18_386_dldesign_0_cycle1_af2pred (protein)
chain: EKEEIIKRAKEAAERMKELAKKDPKYAEDAKKGKEVAEKAIEKAKESDKSLASAEALAESLELAVEYLEKKLKE
Regarding B5, the “binding in a display sort” value is “not found (inactive)”.

B6: design_603_0b98da89-d791-4423-9b2d-fd1b7292da18_1249_dldesign_0_cycle1_af2pred (protein)
chain: AEASKQAAKEIAATVRKLGEKVPEAAPLAEEAAKAVEAAAGEAPEKIAAVAIAALKEIGEKVPEATSLANEARAEARGIAHEAKK
As to B6, the “binding in a display sort” value is “not found (inactive)”.

B7: design_603_0b98da89-d791-4423-9b2d-fd1b7292da18_1363_dldesign_0_cycle1_af2pred (protein)
chain: EEEERKSRQAYGKALSLIELARHAAKADPKAYPLALKYIEKAKELAEEASEELKKEVLEEAEEAEKEVLELGKK
Consider B7, for which the “binding in a display sort” value is “not found (inactive)”.

B8: design_603_0b98da89-d791-4423-9b2d-fd1b7292da18_1531_dldesign_0_cycle1_af2pred (protein)
chain: SEAKEEAKKALERLKKVRERAKEEAPLLTPEERKELSELLAKAREYLNLALVSKDEKEAKKYVEKGKEYLEKAEKLIEKAKAKA
As to B8, the “binding in a display sort” value was “not found (inactive)”.

B9: design_603_0b98da89-d791-4423-9b2d-fd1b7292da18_519_dldesign_0_cycle1_af2pred (protein)
chain: AAAQEEARKAAERAAKIMRRRGERTGDLEKAEEAAKRVAAALAEGRAAGSAAMAEALEEFAELEYEKRKEEKKKKEEALE
As to B9, the “binding in a display sort” value is “not found (inactive)”.

B10: design_603_0b98da89-d791-4423-9b2d-fd1b7292da18_1568_dldesign_0_cycle1_af2pred (protein)
chain: DEELKKEAKEEIKKAAEKGIAAAKAGNILEAQFYAVEAREIGREYAKKIKNKELAKEVKEYAKKQAEKIRAEAAKVLAA
As for B10, the “binding in a display sort” value is “not found (inactive)”.

B11: design_603_0b98da89-d791-4423-9b2d-fd1b7292da18_1956_dldesign_0_cycle1_af2pred (protein)
chain: VTRAELAALAHEVQEAANEVYFEAKKSKNTEKLQALAREAKALVKQAASADPETALALLKEAQALVDEAKKILEKEKKE
In the case of B11, the “binding in a display sort” value is “not found (inactive)”.

B12: design_603_0b98da89-d791-4423-9b2d-fd1b7292da18_996_dldesign_0_cycle1_af2pred (protein)
chain: SAAEERRKKGLELAEKRYAELEKLAKETEELNPELGKEAKKEAEEAKKYYEKAAEAPDSEVIDYVAKANEKRIKAEKLYKKAK
For B12, the “binding in a display sort” value is “not found (inactive)”.

B13: design_603_0b98da89-d791-4423-9b2d-fd1b7292da18_614_dldesign_0_cycle1_af2pred (protein)
chain: DEYVKKAKEAIKKAKEYVEEAKKYAEKGDIENAIKSVQKAQEEISAAYFYADQALKLDPEKGKKLKEEAEKVKEELEKVKEYIKAK
Take B13: the “binding in a display sort” value is “not found (inactive)”.

B14: design_603_0b98da89-d791-4423-9b2d-fd1b7292da18_2191_dldesign_0_cycle1_af2pred (protein)
chain: MEEAKKKAEELIKRAKEHVEKARKIAKEGGSTMEAMLHILEAEADAREALKIGEKYPELKEMAEEAKEYVKKTRKEIKAILKA
As for B14, the “binding in a display sort” value was “not found (inactive)”.

B15: design_603_0b98da89-d791-4423-9b2d-fd1b7292da18_1193_dldesign_0_cycle1_af2pred (protein)
chain: GEEEKLKELIKKTEELAEGTEKLAKKVSEKYPEFEEELKKAAEEAKKAAEEAKKNPEKAPEQYKKVNEKNFEVQQLRAEGKYKS
With B15, the “binding in a display sort” value was “not found (inactive)”.

B16: design_603_0b98da89-d791-4423-9b2d-fd1b7292da18_227_dldesign_0_cycle1_af2pred (protein)
chain: DKLKEKAEKLKKEVEEEMKKMKKLVKEGKEEEAKAEAKKTKEIAEKAEKAGEEAIEKGDEESKKAGRDALATAERAKQAAKAVIK
Regarding B16, the “binding in a display sort” value was “not found (inactive)”.

B17: design_603_0b98da89-d791-4423-9b2d-fd1b7292da18_819_dldesign_0_cycle1_af2pred (protein)
chain: SAKEKASAALRAVATAAARDAKKRFPKIDKETANEFQKARMYAADPNEVAKGIEHLKAAAAKLGEIGKEYIAAADKVAALL
As for B17, the “binding in a display sort” value was “not found (inactive)”.

B18: design_603_0b98da89-d791-4423-9b2d-fd1b7292da18_573_dldesign_0_cycle1_af2pred (protein)
chain: EELLKGAEEIKKKAEEVVKEIKKINPKLGEEAEKELKEAEKEGKKETPAVYIQKMQEALTYAKSLLIKAKKE
Regarding B18, the “binding in a display sort” value was “not found (inactive)”.

B19: design_603_0b98da89-d791-4423-9b2d-fd1b7292da18_1535_dldesign_0_cycle1_af2pred (protein)
chain: MEEKYLKEAEKLLEEGKKEIERAGKEEGAEAAKEVGKKYLEKLTEVAKKLSPEKEGEVLLKFKKESMKIIKEAEEREK
As to B19, the “binding in a display sort” value is “not found (inactive)”.

B20: design_603_0b98da89-d791-4423-9b2d-fd1b7292da18_1699_dldesign_0_cycle1_af2pred (protein)
chain: MTDLEIVEENIKEAREEFARDPRLGLAVARATVSTAKAMSKKSEEGKKALEKAKAFLEELEAEYRARLAAAAAAAAAAE
Turning to B20, the “binding in a display sort” value is “not found (inactive)”.

B21: design_603_0b98da89-d791-4423-9b2d-fd1b7292da18_2015_dldesign_0_cycle1_af2pred (protein)
chain: KETAEELLENARKLAEKAGELVGPELLEVMEKMIEAAKKEDGKKEIEELAKEALELAKKAGVPEAAEYIHQAKADAYAANVFRK
Turning to B21, the “binding in a display sort” value is “not found (inactive)”.

B22: design_603_0b98da89-d791-4423-9b2d-fd1b7292da18_1486_dldesign_0_cycle1_af2pred (protein)
chain: MSIELLAEAARAAVRIARALGEAEDVETAVAFRDKAIEAAAEDEEMAKKIIAAAKEVEDPATALAAARAALAAVEAFAA
Take B22: the “binding in a display sort” value was “not found (inactive)”.

B23: design_603_0b98da89-d791-4423-9b2d-fd1b7292da18_1770_dldesign_0_cycle1_af2pred (protein)
chain: DLEEVKKKASELLFKAIDLVSSGEKEEEGEKAIEEAKKILLSYGKEHPEYAKEMEEGAKKVESVYESAKKAAK
Regarding B23, the “binding in a display sort” value is “not found (inactive)”.

B24: design_603_0b98da89-d791-4423-9b2d-fd1b7292da18_1252_dldesign_0_cycle1_af2pred (protein)
chain: AKEVVKKAKAEAKKLGEKAAAAETLEEAKKLVKELRKEAEKQAKEMKKAGAPEKDIKEVLTTAAELGAEALAEVRS
For B24, the “binding in a display sort” value was “not found (inactive)”.

B25: design_603_0b98da89-d791-4423-9b2d-fd1b7292da18_2026_dldesign_0_cycle1_af2pred (protein)
chain: SSMKEEEIKEMEKAAKKAAELLDDEEAAKKLLEAVKLAIEDPKEGTKKLREIAKEIGAKGSEEVKKALEEAVHAALRYRAI
In the case of B25, the “binding in a display sort” value was “not found (inactive)”.

B26: design_603_0b98da89-d791-4423-9b2d-fd1b7292da18_2081_dldesign_0_cycle1_af2pred (protein)
chain: AEEAEKKVKELAKKAEEAFRRAREAGAKAVEKDPSVAKRASELVHQAAQYRAEAKAAKDPEEAKEALKKAEKAREELEKLAKA
Consider B26, for which the “binding in a display sort” value was “not found (inactive)”.

B27: design_603_0b98da89-d791-4423-9b2d-fd1b7292da18_403_dldesign_0_cycle1_af2pred (protein)
chain: AAAAEERAAGLAGRARVLEKSGLRLAKLNPEQGELLAEFLREEAEADPIGAPHFRAAADRLLAEVRKYKE
B27: the “binding in a display sort” value was “not found (inactive)”.

B28: design_603_0b98da89-d791-4423-9b2d-fd1b7292da18_2150_dldesign_0_cycle1_af2pred (protein)
chain: HERFKYAASAETIAEQVEETAKIYGDEELKEAAKKIKEAAKEAEKSEDAEEAKKAYEKAKEIRKKARKELKAKKA
For B28, the “binding in a display sort” value was “not found (inactive)”.

B29: design_603_0b98da89-d791-4423-9b2d-fd1b7292da18_450_dldesign_0_cycle1_af2pred (protein)
chain: MKKEEELKAKYKKAKELVEEKYKRAKEVVKNGTVEQGLAAAESLLEFGKHAGKSLEKAGDKEGGKEVKELAEKYYKELKEEAEKKA
For the molecule B29, the “binding in a display sort” value is “not found (inactive)”.

B30: design_603_0b98da89-d791-4423-9b2d-fd1b7292da18_1943_dldesign_0_cycle1_af2pred (protein)
chain: PPADELLALADKKAEEVEKKIEEAAEYGKKSGDKEKALKLIDEVLKEAEKEAEELIAKPETRAAGVILRNEAEVMAKNAKEKLLK
Regarding B30, the “binding in a display sort” value is “not found (inactive)”.

B31: design_603_0b98da89-d791-4423-9b2d-fd1b7292da18_768_dldesign_0_cycle1_af2pred (protein)
chain: KAFQAYNSSKALADNNVAVAKKLAEKGKLEEAEKAAKEGLERLKARAERLKGDPEAYKAAMKALEEYEKRAKEVVEEGKKAK
Consider B31, for which the “binding in a display sort” value is “not found (inactive)”.

B32: design_603_0b98da89-d791-4423-9b2d-fd1b7292da18_2259_dldesign_0_cycle1_af2pred (protein)
chain: GAAALAAGKAALKEAKDTAAKANEAMGGGLQPVFDSAMKTVEAKKGDPAAYLKAATAFKTTFSRILKLAS
In the case of B32, the “binding in a display sort” value was “not found (inactive)”.

B33: design_603_0b98da89-d791-4423-9b2d-fd1b7292da18_1380_dldesign_0_cycle1_af2pred (protein)
chain: GEEVAKVLEKNAEIAREGDAEEAIAALKEAAKELNKYHKLQPYAERLEFLAEELKKNKADPEKAAAIAKYGAELLKKAAEVAK
As to B33, the “binding in a display sort” value was “not found (inactive)”.

B34: design_603_0b98da89-d791-4423-9b2d-fd1b7292da18_1163_dldesign_0_cycle1_af2pred (protein)
chain: MEALKEIKELMKKAEEEAKKLAKSMGVEGAKEGLKVAEKYFSSIFDIAIEKLTPEEAKEALDIANKAAKEIKDYIDKAIAEK
As for B34, the “binding in a display sort” value was “not found (inactive)”.

B35: design_603_0b98da89-d791-4423-9b2d-fd1b7292da18_1135_dldesign_0_cycle1_af2pred (protein)
chain: SEELKELAKAVLEEFSKKVHELYELAAEKDKETSKKIKELAKKAAEYGKKAVEDYLKGEKKEEGEKYKKEAEKYFEEAKKLAE
Take B35: the “binding in a display sort” value is “not found (inactive)”.

B36: design_603_0b98da89-d791-4423-9b2d-fd1b7292da18_1132_dldesign_0_cycle1_af2pred (protein)
chain: EEEASKKAREDADKISKEQKKIKENAKAAKAGTPEEAKAKYEEAKKAAEEIKKIDPDLGTFVLNNIKKWYA
Regarding B36, the “binding in a display sort” value was “not found (inactive)”.

B37: design_603_0b98da89-d791-4423-9b2d-fd1b7292da18_754_dldesign_0_cycle1_af2pred (protein)
chain: NDEEAKQKLAEAAAKLHEAAALAEYEGDEELAKKAREAAKELKAAAADPSLTAEEKAKLAEEAKKKAEEIIKKVEEK
For the molecule B37, the “binding in a display sort” value is “not found (inactive)”.

B38: design_603_0b98da89-d791-4423-9b2d-fd1b7292da18_572_dldesign_0_cycle1_af2pred (protein)
chain: SEKEEYLKKAKEEMEKLKAEILELMKKGNEYLPEASKLMAEMREIGAEAAFYVGPEADELRKKIMGEVLEAAKKYSG
Take B38: the “binding in a display sort” value is “not found (inactive)”.
